Data on 14 compounds can be found in PubChem BioAssay (NCI).

Compounds without any hit were thinned out: in the full panel of roughly 83,000, 20% have a hit.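 Negative percent growth values reflect cell death: -40 means 40% of the cells present at the start died, and -100 means all died.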 Values without a mark were called inactive. The source made the active and inactive calls. The calls were made as follows: active = growth percent below 10; inactive = the rest.

Among the test systems are SK-MEL-2 melanoma; EKVX NSCLC; SN12C renal; UO-31 renal; TK-10 renal; ACHN renal; CAKI-1 renal; A498 renal; CCRF-CEM leukemia; MOLT-4 leukemia.
Test in all cases: NCI-60 one-dose screen, 48 h (100 = growth as untreated, 0 = no growth, -100 = all killed)
Holding throughout (conditions): 10 µM unless noted

Turning to `O=C(O)c1cn(C2CC2)c2cc(N3CCN(C(=O)N(c4ccccc4)c4nc(-c5ccccc5)cs4)CC3)c(F)cc2c1=O`, the growth is -18.3% (active) with SK-MEL-2 melanoma; 16.9% in the assay with EKVX NSCLC; 1.06% (active) in the assay with SN12C renal; 5.23% (active) in the assay on UO-31 renal; 38.3% in the assay on TK-10 renal; -79.1% (active) in the assay with ACHN renal. Besides, the growth with CAKI-1 renal is 6.68% (active); with A498 renal, 3.2% (active); with CCRF-CEM leukemia, 10.9%; in the assay on MOLT-4 leukemia it was 2.43% (active).
Take `O=C(Nc1ccc(OS(=O)(=O)c2ccc(F)cc2)cc1)C1CCCCCC1`: the growth in the assay with SK-MEL-2 melanoma was 98.2%; with EKVX NSCLC, 96%; with SN12C renal it was 88.9%; in the assay on UO-31 renal, 101%; in the assay with TK-10 renal, 107%; with ACHN renal it was 110%. The growth in the assay on CAKI-1 renal is 91.7%; with A498 renal, 85.1%; with CCRF-CEM leukemia, 81.5%; with MOLT-4 leukemia, 77.4%.
Turning to `COc1ccc(OC)c(Nc2nnc(-c3ccc(O)c(OC)c3)o2)c1`, the growth was 96.3% with SK-MEL-2 melanoma; 82.5% in the assay with EKVX NSCLC; 34% with SN12C renal; 20.3% in the assay on UO-31 renal; 14.8% with TK-10 renal; 37.9% in the assay with ACHN renal. Besides, the growth with CAKI-1 renal is 30.4%; with A498 renal, 6.18% (active); in the assay with CCRF-CEM leukemia, 88.6%; with MOLT-4 leukemia, 60.8%.
For `COc1cc(/C=C/C(=O)c2ccc(F)cc2)ccc1OCCCCOc1ccc(/C=C/C(=O)c2c(C)nc3ccccc3c2C)cc1OC`, the growth was 50.5% in the assay on SK-MEL-2 melanoma; 133% with EKVX NSCLC; 115% in the assay with SN12C renal; 86.8% with UO-31 renal; 114% in the assay on TK-10 renal; 95.8% with ACHN renal. For the same compound, the growth was 80.6% with CAKI-1 renal, 113% with A498 renal, 80.5% in the assay on CCRF-CEM leukemia and 67% in the assay on MOLT-4 leukemia.
On to `N#Cc1ccc2c(c1)C(=O)c1c-2n(CCCN)c(=O)c2cc([N+](=O)[O-])ccc12`, for which the growth is -52.2% (active) with SK-MEL-2 melanoma; -88% (active) with EKVX NSCLC; -100% (active) with SN12C renal; -100% (active) in the assay with UO-31 renal; -100% (active) in the assay on TK-10 renal; -100% (active) in the assay on ACHN renal. Moreover, the growth in the assay on CAKI-1 renal is -91.4% (active); with A498 renal, -39.3% (active); with CCRF-CEM leukemia, -72.6% (active); in the assay on MOLT-4 leukemia, -62.2% (active).
Consider `C=CCN=c1sc2c(n1NC(=O)c1cc3ccc1CCc1ccc(cc1)CC3)C(=O)c1ccccc1C2=O`, for which the growth is -17.3% (active) with SK-MEL-2 melanoma; -20.2% (active) with EKVX NSCLC; -96.6% (active) in the assay on SN12C renal; -35.2% (active) in the assay with UO-31 renal; 58.3% in the assay with TK-10 renal; -95.3% (active) in the assay with ACHN renal. Moreover, the growth was 20.3% in the assay on CAKI-1 renal, 56% with A498 renal, -3.65% (active) in the assay with CCRF-CEM leukemia and -15.5% (active) with MOLT-4 leukemia.
With `COc1ccc(\C=N/N=C(N)/C(N)=N\N=C/c2ccc(OC)cc2)cc1`, the growth was 95.5% with SK-MEL-2 melanoma; 95.6% in the assay with EKVX NSCLC; 111% in the assay on SN12C renal; 89.1% in the assay on UO-31 renal; 101% with TK-10 renal; 100% with ACHN renal. The growth in the assay with CAKI-1 renal is 89.8%; in the assay on A498 renal, 96.3%; in the assay on CCRF-CEM leukemia it was -48.3% (active); in the assay with MOLT-4 leukemia, 109%.
For `COc1ccc(-c2ccc(=O)oc2-c2cc(OC)c(OC)c(OC)c2)cc1O`, the growth in the assay with SK-MEL-2 melanoma is 39.6%; in the assay with EKVX NSCLC, 30.9%; with SN12C renal it was 25.7%; in the assay on UO-31 renal, 32.4%; with TK-10 renal, 68%; with ACHN renal, 38.9%. In addition, the growth in the assay with CAKI-1 renal was -15.8% (active); with A498 renal, -39.7% (active); in the assay with CCRF-CEM leukemia it was 7.05% (active); in the assay with MOLT-4 leukemia, 2.3% (active).
Turning to `O=C1c2c(c3c4ccccc4[nH]c3c3ccc4ccccc4c23)C(=O)N1CCN1CCNCC1`, the growth in the assay with SK-MEL-2 melanoma was 104%; with EKVX NSCLC it was 84.7%; in the assay with SN12C renal it was 65.2%; with UO-31 renal it was 56.7%; with TK-10 renal, 108%; in the assay on ACHN renal, -49.4% (active). For the same compound, the growth with CAKI-1 renal was 63.3%; in the assay on A498 renal, 61.2%; with CCRF-CEM leukemia it was 0.375% (active); in the assay on MOLT-4 leukemia, -20.3% (active).
With `Nc1ncc(-c2ccc3ncnc(Nc4cccc(Cl)c4)c3c2)cn1`, the growth in the assay with SK-MEL-2 melanoma was 50.1%; with EKVX NSCLC, 1.79% (active); in the assay with SN12C renal, 45.9%; in the assay with UO-31 renal, 26.2%; in the assay with TK-10 renal, -14.8% (active); in the assay on ACHN renal, 21.5%. The growth in the assay with CAKI-1 renal was 25.6%; with A498 renal it was -9.82% (active); with CCRF-CEM leukemia, 40.5%; in the assay on MOLT-4 leukemia, 21.7%.
As for `C#Cc1c2c(c(OC)c3c1OCO3)[C@H]([C@H]1OC(=O)c3c1ccc(OC)c3OC)N(C)CC2`, the growth in the assay with SK-MEL-2 melanoma is 67.7%; with EKVX NSCLC it was 89.8%; in the assay with SN12C renal, 100%; with UO-31 renal, 87.2%; in the assay on TK-10 renal, 76.1%; in the assay with ACHN renal, 93.6%. Besides, the growth with CAKI-1 renal was 86.3%; in the assay on A498 renal it was 72.6%; in the assay with CCRF-CEM leukemia, 80.7%; in the assay on MOLT-4 leukemia it was 77.3%.
Take `Cc1cc(C(=O)O)c(C)n1-c1cccc(C(=O)O)c1`: the growth was 18.8% in the assay on SK-MEL-2 melanoma; 98.5% with EKVX NSCLC; 83.7% in the assay on SN12C renal; 85.5% in the assay on UO-31 renal; 95.8% in the assay on TK-10 renal; -8.94% (active) in the assay on ACHN renal. Moreover, the growth in the assay with CAKI-1 renal is 13.8%; with A498 renal it was 93%; in the assay with CCRF-CEM leukemia it was 108%; in the assay on MOLT-4 leukemia, 62.9%.
Consider `COc1ccc(-c2nc3c(ncc4ccc(=O)[nH]c43)s2)cc1`, for which the growth is 106% in the assay with SK-MEL-2 melanoma; 63.8% with EKVX NSCLC; 78.2% in the assay with SN12C renal; 72.1% with UO-31 renal; 73.8% in the assay with TK-10 renal; 59.9% with ACHN renal. Also, the growth in the assay on CAKI-1 renal was 67.6%; in the assay on A498 renal, 42.3%; with CCRF-CEM leukemia, 72.6%; in the assay with MOLT-4 leukemia, 31.8%.
On to `Oc1c(I)cc(I)cc1CNCCN(Cc1ccccn1)Cc1ccccn1`, for which the growth with SK-MEL-2 melanoma was -52.4% (active); with EKVX NSCLC, -10.3% (active); in the assay with SN12C renal, 16%; with UO-31 renal, -89.4% (active); in the assay with TK-10 renal, -91.5% (active); in the assay on ACHN renal it was -84% (active). The growth was -92.2% (active) in the assay on CAKI-1 renal, -88.2% (active) with A498 renal, -10.1% (active) in the assay on CCRF-CEM leukemia and -29.5% (active) with MOLT-4 leukemia.
